A number with no mark means an inactive call. Activity calls are given as the source filed them. Calls follow the shape of the dose curve; as a rule, active = well fitted curve in the direction sought with a large enough effect in the repeat runs; inconclusive = weak or mixed curves; inactive = flat fitted curve, though single readings scatter.
assay: qHTS assay to test for compound auto fluorescence at 535 nm (green) in HepG2 cell free culture (AID 720686); conditions: Cell-free medium, green autofluorescence 485/535 nm; series mostly up to 91.3 µM
% is scaled to controls: 0 for no effect and ±100 for the full control effect.

Row | Structure (SMILES) | outcome | fluorescence, % of fluorescein control
1 | CCN(CCO)CCO | inactive | 
2 | C=CCc1cc(OC)c2c(c1)OCO2 | inactive | 
3 | CC(C)(C1CCC(O)CC1)C1CCC(O)CC1 (stereo not given) | inactive | 
4 | COc1cccc(C=O)c1 | inactive | 
5 | C=CC1(C)OC(=O)N(c2cc(Cl)cc(Cl)c2)C1=O (stereo not given) | inactive | 
6 | CNC(=O)NC(O)C(Cl)(Cl)Cl (stereo not given) | inactive | 
7 | COC(=O)[C@@H](N)CCCN/C(N)=N/[N+](=O)[O-] | inactive | 
8 | CC(C)(O)C(Cl)(Cl)Cl | inactive | 
9 | CCCC(C)(COC(N)=O)COC(N)=O | inactive | 
10 | Cc1cc(OC(=O)N(C)C)nn1C(=O)N(C)C | inactive | 
11 | CS(=O)(=O)Cl | inactive | 
12 | NCC1(CC(=O)O)CCCCC1 |  | -0.0096% [at 18.6 µM]
13 | COc1ccccc1OC | inactive | 
14 | [P]#[In] | inactive | 
15 | O=C(Cl)/C=C/C(=O)Cl | inactive | 
16 | CCOC(=O)NC(C)(C)Cc1ccc(Cl)cc1 | inactive | 
17 | O=c1[nH]oc2c1CCNC2 | inactive | 
18 | O=C(Cl)C(Cl)(Cl)Cl | inactive | 
19 | N#CN=C1SCCN1Cc1ccc(Cl)nc1 | inactive | 
20 | CN(CCO)CCO | inactive | 

Row | Structure (SMILES) | outcome | fluorescence, % of fluorescein control
21 | COC(=O)c1ccccc1CS(=O)(=O)NC(=O)Nc1nc(OC)cc(OC)n1 | inactive | 
22 | CCOC1Oc2ccc(OS(C)(=O)=O)cc2C1(C)C (stereo not given) | inactive | 
23 | C[N+]1(C)CCCCC1 | inactive | 
24 | Cc1ccc(-c2nc3ccc(C)cn3c2CC(=O)N(C)C)cc1 | inactive | 
25 | COc1cc(CCN)cc(OC)c1OC | inactive | 
26 | CC(=O)OCC1=C(C(=O)O)N2C(=O)[C@@H](N)[C@H]2SC1 |  | 0.161% [at 18.6 µM]
27 | O=P(O)(O)c1ccccc1 | inactive | 
28 | Oc1ccc(Cc2ccc(O)cc2)cc1 | inactive | 
29 | C=C1CC[C@@]2(O)[C@H]3Cc4ccc(O)c5c4[C@@]2(CCN3CC2CC2)[C@H]1O5 | inactive | 
30 | CCC(C(N)=O)N1CCCC1=O (stereo not given) | inactive | 
31 | CN(C)CCc1c[nH]c2cccc(OP(=O)(O)O)c12 | inactive | 
32 | CCC1(c2ccccc2)C(=O)N(COC)C(=O)N(COC)C1=O | inactive | 
33 | CCCCCCCCSC(=O)Oc1cc(Cl)nnc1-c1ccccc1 | inactive | 
34 | CCOP(=S)(OCC)Oc1ccc(Cl)cc1Cl | inactive | 
35 | O=[N+]([O-])CCO | inactive | 
36 | BrCc1ccc(Br)cc1 | inactive | 
37 | C[C@H](N)C(=O)c1ccccc1 | inactive | 
38 | CCc1cc(OC)c(C[C@H](C)N)cc1OC | inactive | 
39 | COC(=O)c1ccc(CBr)cc1 | inactive | 
40 | CCN[C@@H](C)Cc1cccc(C(F)(F)F)c1 | inactive | 

assay: qHTS assay to test for compound auto fluorescence at 460 nm (blue) in HepG2 cells (AID 720687); conditions: autofluorescence 405/460 nm, 1 h; series mostly up to 91.3 µM
How it was run: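 HepG2 cells in MEM with 10% FBS, attached overnight at 37 C, were exposed to compound or DMSO for 1 hr at 37 C, 5% CO2. Blue fluorescence was read at 405/460 nm, with triamterene as reference fluorophore.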

Row | Structure (SMILES) | outcome | fluorescence, % of fluorescent control
41 | CCN(CCO)CCO | inactive | 
42 | C=CCc1cc(OC)c2c(c1)OCO2 | inactive | 
43 | CC(C)(C1CCC(O)CC1)C1CCC(O)CC1 (stereo not given) | inactive | 
44 | COc1cccc(C=O)c1 | inactive | 
45 | C=CC1(C)OC(=O)N(c2cc(Cl)cc(Cl)c2)C1=O (stereo not given) | inactive | 
46 | CNC(=O)NC(O)C(Cl)(Cl)Cl (stereo not given) | inactive | 
47 | COC(=O)[C@@H](N)CCCN/C(N)=N/[N+](=O)[O-] | inactive | 
48 | CC(C)(O)C(Cl)(Cl)Cl | inactive | 
49 | CCCC(C)(COC(N)=O)COC(N)=O | inactive | 
50 | Cc1cc(OC(=O)N(C)C)nn1C(=O)N(C)C | inactive | 
51 | CS(=O)(=O)Cl | inactive | 
52 | NCC1(CC(=O)O)CCCCC1 |  | 0.027% [at 18.6 µM]
53 | COc1ccccc1OC | inactive | 
54 | [P]#[In] | inactive | 
55 | O=C(Cl)/C=C/C(=O)Cl | inactive | 
56 | CCOC(=O)NC(C)(C)Cc1ccc(Cl)cc1 | inactive | 
57 | O=c1[nH]oc2c1CCNC2 | inactive | 
58 | O=C(Cl)C(Cl)(Cl)Cl | inactive | 
59 | N#CN=C1SCCN1Cc1ccc(Cl)nc1 | inactive | 
60 | CN(CCO)CCO | inactive | 

Row | Structure (SMILES) | outcome | fluorescence, % of fluorescent control
61 | COC(=O)c1ccccc1CS(=O)(=O)NC(=O)Nc1nc(OC)cc(OC)n1 | inactive | 
62 | CCOC1Oc2ccc(OS(C)(=O)=O)cc2C1(C)C (stereo not given) | inactive | 
63 | C[N+]1(C)CCCCC1 | inactive | 
64 | Cc1ccc(-c2nc3ccc(C)cn3c2CC(=O)N(C)C)cc1 | inactive | 
65 | COc1cc(CCN)cc(OC)c1OC | inactive | 
66 | CC(=O)OCC1=C(C(=O)O)N2C(=O)[C@@H](N)[C@H]2SC1 |  | 0.185% [at 18.6 µM]
67 | O=P(O)(O)c1ccccc1 | inactive | 
68 | Oc1ccc(Cc2ccc(O)cc2)cc1 | inactive | 
69 | C=C1CC[C@@]2(O)[C@H]3Cc4ccc(O)c5c4[C@@]2(CCN3CC2CC2)[C@H]1O5 | inactive | 
70 | CCC(C(N)=O)N1CCCC1=O (stereo not given) | inactive | 
71 | CN(C)CCc1c[nH]c2cccc(OP(=O)(O)O)c12 | inactive | 
72 | CCC1(c2ccccc2)C(=O)N(COC)C(=O)N(COC)C1=O | inactive | 
73 | CCCCCCCCSC(=O)Oc1cc(Cl)nnc1-c1ccccc1 | inactive | 
74 | CCOP(=S)(OCC)Oc1ccc(Cl)cc1Cl | inactive | 
75 | O=[N+]([O-])CCO | inactive | 
76 | BrCc1ccc(Br)cc1 | inactive | 
77 | C[C@H](N)C(=O)c1ccccc1 | inactive | 
78 | CCc1cc(OC)c(C[C@H](C)N)cc1OC | inactive | 
79 | COC(=O)c1ccc(CBr)cc1 | inactive | 
80 | CCN[C@@H](C)Cc1cccc(C(F)(F)F)c1 | inactive | 

Source: PubChem BioAssay (Tox21)
